The text below walks through data of PubChem BioAssay (NCATS).

Assay [1] deals with Voltage-gated inwardly rectifying potassium channel KCNH2 (Homo sapiens) (UniProt Q12809). Briefly: qHTS Assay for Small Molecule Inhibitors of the Human hERG Channel Activity (AID 588834).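 Note: top concentration of the series differs between compounds; % is set by controls: 0 for no effect and ±100 for the full control effect; lower thallium flux fluorescence means stronger hERG block; nearly all actives have a fitted effect of over 50% in size.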 The method in brief:
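Kinetic FDSS fluorescence; U2OS + hERG BacMam (~100 virus particles/cell); FluxOR Tl+ flux; ~10 min cpd; AC50 (Hill).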

Assay [2] deals with Luciferin 4-monooxygenase (Photinus pyralis) (UniProt P08659). As to the kind of experiment: Biochemical firefly luciferase enzyme assay for NPC (AID 624030).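 Note: purified P. pyralis luciferase at 10 nM with luciferin and ATP substrate; 0% = DMSO and -100% = full luciferase inhibition by PTC124 control; nearly all actives have a fitted effect of over 70% in size.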 In outline: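 Direct inhibition of firefly luciferase enzyme (10 nM final, 50 mM Tris Acetate) assessed by luminescence within 5 minutes. Percent activity scaled between DMSO and PTC124 positive control, with concentration-effect curves classified by fit quality and response.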
Chain of Luciferin 4-monooxygenase (Photinus pyralis) (P08659 whole entry, looked up): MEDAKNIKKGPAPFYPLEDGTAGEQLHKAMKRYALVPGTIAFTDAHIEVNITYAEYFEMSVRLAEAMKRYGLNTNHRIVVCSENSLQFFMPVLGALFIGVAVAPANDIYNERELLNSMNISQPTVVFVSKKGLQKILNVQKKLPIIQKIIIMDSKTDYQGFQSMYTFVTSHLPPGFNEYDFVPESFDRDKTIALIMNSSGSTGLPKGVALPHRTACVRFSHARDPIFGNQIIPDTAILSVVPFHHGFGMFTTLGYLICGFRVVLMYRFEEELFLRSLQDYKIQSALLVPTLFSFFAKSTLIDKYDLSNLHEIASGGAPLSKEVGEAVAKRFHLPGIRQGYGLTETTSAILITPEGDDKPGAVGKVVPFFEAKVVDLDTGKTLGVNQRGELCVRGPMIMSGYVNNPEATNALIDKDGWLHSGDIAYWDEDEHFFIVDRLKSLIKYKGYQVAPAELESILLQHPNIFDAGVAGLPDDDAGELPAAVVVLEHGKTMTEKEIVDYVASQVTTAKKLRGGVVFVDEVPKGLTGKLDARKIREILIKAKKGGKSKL

A short description of assay [3]: S16 Schwann cell viability assay (CellTiter-Glo assay) (AID 624031).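 Note: native untransfected S16 rat Schwann cells; cellular ATP luminescence as a viability measure; plate controls were DMSO-treated cells for no effect and cell-free wells for full effect; nearly all actives have a fitted effect of over 70% in size.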 The method in brief: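 Concentration-effect curves come from CellTiter-Glo luminescence of S16 rat Schwann cells after 24 h compound exposure. Each reading was normalized to DMSO wells (0%) and wells without cells, and curves were ranked by r2 and response magnitude.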
The nature of assay [4]: S16 Schwann cell PMP22 intronic element firefly luciferase assay (AID 624032). Note: nearly all actives have a fitted effect of over 30% in size. Note: potency is the fitted concentration of half-maximal effect. In outline: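 Luciferase reporter of PMP22 intronic-element expression in stably transfected S16 rat Schwann cells, read by ONE-Glo luminescence after 24 h compound exposure at 37 C. Activity scaled between DMSO (0%) and positive-control PTC124; concentration-effect curves quality-classified.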

Assay [5] in a line: Cytotoxicity counterscreen for NFkB agonists and antagonists (AID 624476).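 Note: cells exposed to compound for 48 hours.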 Note: potency is the fitted concentration of half-maximal effect.
Assay [6] in a line: qHTS Assay for Identification of Small Molecule Agonists for NFkB Signaling Pathway. (AID 624478). Note: 0% is about no effect. The method in brief: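 NFkB-bla ME-180 cells carry a beta-lactamase reporter. They received compound plus TNF alpha at 10 pM final (its EC50) for 5 h at 37 C. Reporter activity was read as 460/530 nm emission ratio after 2 h LiveBLAzer substrate loading.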
Assay [7] in a line: qHTS Assay for Identification of Small Molecule Antagonists for NFkB Signaling Pathway. (AID 624479; calls by dose curve;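 note: pathway stimulated with TNF alpha; potency is the fitted concentration of half-maximal effect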).
Assay [8] can be described thus: Cell Proliferation Assay against the TMD8 Cell Line (AID 651645).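 Note: cells exposed to compound for 48 h before reading.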 The note with it: TMD8 DLBCL cell line proliferation/viability; at 46.1 µM (top of the series). In outline: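 Viability by CellTiter-Glo after 48 h compound exposure of 500 log-phase TMD8 cells per well (RPMI, 5% FBS). Percent activity scaled between DMSO (100%) and 9.2 uM final bortezomib (0%).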
Assay [9] is described as follows: Cell Proliferation Assay against the HBL1 Cell Line (AID 651646).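 Note: cells exposed to compound for 48 h before reading.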 The note with it: HBL1 DLBCL cells; at 46.1 µM (top of the series). In outline: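 Luminescent ATP read-out (CellTiter-Glo) after 48 h compound exposure of HBL1 cells at 37 °C; percent activity was scaled between DMSO as 100% and 9.2 uM bortezomib (final) as 0%.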
Assay [10] can be described thus: Cell Proliferation Assay against the TMD8 Cell Line (Caspase readout at 16 hrs) (AID 651712). Note: potency is the fitted concentration of half-maximal effect. In outline: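 Apoptotic response of TMD8 cells was judged from caspase 3/7 activation following a 16 hour compound incubation at 37 °C. Luminescent signal was converted to percent activity, with DMSO set as 0% and 9.2 uM final bortezomib as 100%.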
The nature of assay [11]: S16 Schwann cell PMP22 intronic element beta-lactamase assay (AID 624044; calls by dose curve;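 note: 0% = DMSO and -100% = potassium clavulanate positive control; nearly all actives have a fitted effect of over 15% in size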). In outline: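 Rat S16 Schwann cells with beta-Lac driven by a PMP22 intronic element, compound-treated 24 h at 37 °C. LiveBLAzer FRET B/G read: 460 nm normalized to potassium clavulanate vs DMSO; 535 nm FRET as viability; concentration-effect curves classified.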

The structures appear in SMILES notation. Results filed as inconclusive are left out. The source made the active and inactive calls. Unless noted, calls come from the whole dose curve; as a rule, active = well fitted curve in the direction sought with a large enough effect; inconclusive = small, poorly fitted or top-dose-only effect, or another doubt; inactive = no such curve, though single readings can be large; an effect the other way counts as inactive or inconclusive.

Chain of Voltage-gated inwardly rectifying potassium channel KCNH2 (Homo sapiens) (Q12809 whole entry, looked up): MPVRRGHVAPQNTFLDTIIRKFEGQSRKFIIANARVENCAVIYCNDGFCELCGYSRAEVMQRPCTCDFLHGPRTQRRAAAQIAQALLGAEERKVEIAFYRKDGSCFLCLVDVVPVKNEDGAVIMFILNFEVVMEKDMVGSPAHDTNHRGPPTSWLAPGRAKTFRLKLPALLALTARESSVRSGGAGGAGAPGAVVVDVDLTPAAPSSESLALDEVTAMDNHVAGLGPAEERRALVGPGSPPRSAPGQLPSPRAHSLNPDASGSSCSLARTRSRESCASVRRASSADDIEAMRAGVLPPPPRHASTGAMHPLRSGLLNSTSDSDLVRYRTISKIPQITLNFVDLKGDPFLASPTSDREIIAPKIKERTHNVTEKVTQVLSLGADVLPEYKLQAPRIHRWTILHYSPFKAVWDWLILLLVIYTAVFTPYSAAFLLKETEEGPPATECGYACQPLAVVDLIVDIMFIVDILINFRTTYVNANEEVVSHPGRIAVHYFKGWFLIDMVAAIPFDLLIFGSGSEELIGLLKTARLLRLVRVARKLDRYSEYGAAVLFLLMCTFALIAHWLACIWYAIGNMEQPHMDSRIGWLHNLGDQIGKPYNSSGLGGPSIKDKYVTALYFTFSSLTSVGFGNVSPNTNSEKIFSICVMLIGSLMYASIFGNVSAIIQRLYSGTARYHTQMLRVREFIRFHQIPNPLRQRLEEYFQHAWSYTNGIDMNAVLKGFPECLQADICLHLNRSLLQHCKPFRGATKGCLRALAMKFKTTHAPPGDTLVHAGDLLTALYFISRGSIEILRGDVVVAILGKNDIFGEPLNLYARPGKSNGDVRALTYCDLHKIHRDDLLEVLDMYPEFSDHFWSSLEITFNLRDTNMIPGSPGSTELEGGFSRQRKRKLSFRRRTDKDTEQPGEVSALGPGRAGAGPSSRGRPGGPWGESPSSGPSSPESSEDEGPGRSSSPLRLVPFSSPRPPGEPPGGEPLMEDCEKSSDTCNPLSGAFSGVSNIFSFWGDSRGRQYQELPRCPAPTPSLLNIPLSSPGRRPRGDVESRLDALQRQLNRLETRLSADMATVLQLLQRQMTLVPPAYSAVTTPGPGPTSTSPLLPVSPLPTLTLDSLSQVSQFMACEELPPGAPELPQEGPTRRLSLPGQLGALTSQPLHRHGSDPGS

Take `Nc1ccn([C@@H]2CS[C@H](CO)O2)c(=O)n1`: the Potency entry in assay [1], in [2] and in [4] was “inactive” in each case. In addition, the compound was classed as inactive in assay [3].

Consider `Cc1cccc(C=NNc2cc(N3CCOCC3)nc(OCCc3ccccn3)n2)c1`, for which, in assay [5], the Potency result was “inactive”. Also, the call in assay [6] was inactive. Moreover, in assay [7], the Potency is 21.1 µM (active). The viability (% of control) in assay [8] was 0.274%. Also, the viability, percent of control in assay [9] amounted to 0.729%.

`COc1cc2c(Oc3ccc(-c4cnc(Nc5ccc(F)cc5)n(C)c4=O)cc3F)ccnc2cc1OCCCN1CCOCC1`: the Potency in assay [5] is 29.6 µM (active); in [7] it was 18.8 µM (active); in [10], 16.6 µM (active). For the same compound, the compound was classed as inactive in [6]. Moreover, in [8], the viability (% of control) came to 1.34%. For the same compound, in assay [9], the viability, percent of control came to 1.76%.

For `O=c1[nH]c(=O)n(C2CCCO2)cc1F` (stereo unspecified), the Potency result in assay [2], in assay [4] and in assay [11] was “inactive” each time. Further, in assay [3], the result was inactive.

Turning to `CC[C@H]1CN2CCc3cc(OC)c(OC)cc3[C@H]2C[C@@H]1C[C@@H]1NCCc2cc(OC)c(OC)cc21`, in assay [2], the Potency result is “inactive”. In addition, the result in [3] was inactive.

Turning to `CC1(C)O[C@@H]2C[C@@H]3[C@H]4C[C@@H](F)C5=CC(=O)C=C[C@]5(C)[C@@]4(F)[C@@H](O)C[C@]3(C)[C@]2(C(=O)CO)O1`, the Potency result in assay [2], in [4] and in assay [11] was “inactive” throughout. The call in assay [3] was inactive.

On to `CC1(C)OC2=C(C(=O)c3ccccc3C2=O)[C@H](NCc2ccccc2)[C@H]1O`, for which the Potency in assay [5] is 5.26 µM (active); in [7] it was 3.75 µM (active). In assay [6], the compound was called inactive. The viability (% of control) in [8] stood at 5.62%. Besides, the viability, percent of control in assay [9] worked out at 6.45%. Besides, the Potency result in [10] is “inactive”.

As to `CC(C)C[C@H](NC(=O)CNC(=O)c1cc(Cl)ccc1Cl)B(O)O`, the values for the Potency in [5] and in assay [7] were 0.0743 µM (active) and 0.0084 µM (active), respectively. In addition, the call in [6] was inactive. The viability (% of control) in [8] was 4.52%. For the same compound, in [9], the viability, percent of control was 5.36%.

For the compound `CC(C)(C)NC(=O)[C@H]1CN(Cc2cccnc2)CCN1C[C@@H](O)C[C@@H](Cc1ccccc1)C(=O)N[C@H]1c2ccccc2C[C@H]1O`, the Potency entry in assay [1], in [2] and in assay [11] was “inactive” in each case. Also, in assay [4], the Potency is 36.1 µM (active).

In the case of `COc1c(N2C[C@@H]3CCCN[C@H]3C2)c(F)cc2c(=O)c(C(=O)O)cn(C3CC3)c12`, the Potency result in assay [1], in assay [2] and in assay [4] was “inactive” throughout. Moreover, the outcome in assay [3] was inactive.

In the case of `COC(=O)[C@]12CCC(C)(C)C[C@@H]1[C@@H]1C(=O)C=C3[C@@]4(C)C=C(C#N)C(=O)C(C)(C)[C@@H]4CC[C@@]3(C)[C@]1(C)CC2`, the Potency in [5] was 1.32 µM (active); in assay [7], 0.595 µM (active). The compound was classed as inactive in assay [6].

In the case of `Nc1ccc(S(=O)(=O)Nc2ncccn2)cc1`, the Potency entry in assay [1] and in assay [11] was “inactive” each time. Also, the outcome in assay [3] was inactive. Also, the Potency in [4] was 6.91 µM (active).

On to `CCC1=C[C@@H]2CN(C1)Cc1c([nH]c3ccccc13)[C@@](C(=O)OC)(c1cc3c(cc1OC)N(C)[C@@H]1[C@@](O)(C(=O)OC)[C@H](OC(C)=O)[C@]4(CC)C=CCN5CC[C@]31[C@@H]54)C2`, for which, in [2], the Potency result is “inactive”. Also, the compound was called inactive in assay [3]. Moreover, the Potency in assay [4] was 0.907 µM (active).

In the case of `Cc1nc2ccc(CN(C)c3ccc(C(=O)N[C@@H](CCC(=O)O)C(=O)O)s3)cc2c(=O)[nH]1`, the Potency result in [1] and in [2] was “inactive” throughout.

Consider `CC=CC1=C(C(=O)O)N2C(=O)[C@H](NC(=O)[C@H](N)c3ccc(O)cc3)[C@@H]2SC1`, for which the Potency entry in assay [1], in [2] and in assay [4] was “inactive” throughout. Further, in assay [3], the result was inactive.

`CN[C@H]1CCc2cc(OC)c(OC)c(OC)c2-c2ccc(OC)c(=O)cc21`: the Potency entry in [1] was “inactive”.
